{
  "source": "the supplement of paper PMC10477191",
  "note": "± gives the standard deviation of the averaged measurements.",
  "data": [
    {"test_system": "Drosophila virilis antennal basiconic sensillum AB1", "test": "odor-evoked OSN spike response (post minus pre-stimulus); higher = stronger neuronal excitation", "settings": "odor dilution: 10^-4", "procedure": "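Single sensillum recordings from antennal basiconic sensilla of D. virilis. A 500 ms pulse of odorant (10^-4 in mineral oil or DMSO) was delivered; the response is the change in spike frequency between the 1 s pre- and post-stimulus windows (spikes/s).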", "units": {"odor-evoked OSN spike response": "spikes/s"}, "values": [
      {"smiles": "CC(C)=O", "note": "[acetone]", "odor-evoked OSN spike response": "73.5 ± 24"}
    ]}
  ]
}
